Experimental data: PubChem BioAssay (NCI)
This is part of a sample that, as a whole, favours compounds with a hit. Of some 83,000 tested, about 20% had one in any assay.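 Negative percent growth values reflect cell death: -40 means 40% of the cells present at the start died, and -100 means all died.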 The source made the active and inactive calls. Rule for the calls: active = growth percent below 10; inactive = the rest.

Legend:
Assay in all cases: NCI-60 one-dose screen, 48 h (100 = growth as untreated, 0 = no growth, -100 = all killed)
NCI-H23 lung = settings: 10 µM unless noted
NCI-H226 lung = settings: 10 µM unless noted
NCI-H322M lung = settings: 10 µM unless noted
HOP-62 NSCLC = settings: 10 µM unless noted
NCI-H460 lung = settings: 10 µM unless noted
HOP-92 NSCLC = settings: 10 µM unless noted
NCI-H522 lung = settings: 10 µM unless noted
786-0 renal = settings: 10 µM unless noted
COLO 205 colon = settings: 10 µM unless noted
DU-145 prostate = settings: 10 µM unless noted
K-562 leukemia = settings: 10 µM unless noted
MALME-3M melanoma = settings: 10 µM unless noted
RXF 393 renal = settings: 10 µM unless noted
SF-268 CNS = settings: 10 µM unless noted
SF-295 CNS = settings: 10 µM unless noted
SF-539 CNS = settings: 10 µM unless noted
UACC-257 melanoma = settings: 10 µM
M14 melanoma = settings: 10 µM unless noted
MDA-MB-231 breast = settings: 10 µM unless noted
A549/ATCC NSCLC = settings: 10 µM unless noted

Measured: growth

CCCCCCCCCCCCOB(OCCCCCCCCCCCC)OCCCCCCCCCCCC
inactive: NCI-H23 lung 88.3% | NCI-H226 lung 99.3% | NCI-H322M lung 101% | HOP-62 NSCLC 94.5% | NCI-H460 lung 109% | HOP-92 NSCLC 101% | NCI-H522 lung 95.2% | 786-0 renal 120% | COLO 205 colon 98.2% | DU-145 prostate 100% | K-562 leukemia 92.5% | MALME-3M melanoma 90.4% | RXF 393 renal 114% | SF-268 CNS 97.2% | SF-295 CNS 104% | SF-539 CNS 106% | UACC-257 melanoma 95.4% | M14 melanoma 117%

COc1ccc(OC)c(C(=O)c2oc3ccc(Br)cc3c2N)c1
inactive: NCI-H23 lung 24.7% | NCI-H226 lung 55.9% | NCI-H322M lung 20.9% | HOP-62 NSCLC 33.6% | 786-0 renal 38% | DU-145 prostate 16.3% | MALME-3M melanoma 35.2% | MDA-MB-231 breast 29.8% | SF-268 CNS 47.3% | UACC-257 melanoma 49.9% | M14 melanoma 27.3%
active: NCI-H460 lung 8.36% | HOP-92 NSCLC 4.96% | NCI-H522 lung -2.14% | COLO 205 colon -16.1% | K-562 leukemia 8.24% | RXF 393 renal -30.1% | SF-295 CNS -35.1% | SF-539 CNS -44.4%

CC(=O)Nc1ccc(S(=O)(=O)N2C(=O)CCC2C(=O)Nc2ccccc2)cc1 (stereo unspecified)
inactive: NCI-H23 lung 38.5% | NCI-H226 lung 46.9% | NCI-H322M lung 38% | HOP-62 NSCLC 30.3% | NCI-H460 lung 15.1% | NCI-H522 lung 27.5% | 786-0 renal 26.2% | COLO 205 colon 12.1% | DU-145 prostate 50.2% | K-562 leukemia 11.8% | MDA-MB-231 breast 25.6% | RXF 393 renal 57.7% | SF-268 CNS 61.9% | UACC-257 melanoma 33.7% | M14 melanoma 10.3%
active: HOP-92 NSCLC -5.79% | SF-295 CNS 1.91% | SF-539 CNS -22%

CCCCCCCCCCn1cc[n+](C)c1
inactive: NCI-H23 lung 28.8% | NCI-H226 lung 30.4% | NCI-H322M lung 57.1% | HOP-62 NSCLC 38.2% | NCI-H460 lung 23.6% | HOP-92 NSCLC 51.9% | 786-0 renal 47.8% | DU-145 prostate 75.4% | K-562 leukemia 64.2% | MDA-MB-231 breast 41.5% | SF-268 CNS 58.7% | SF-539 CNS 30.5% | M14 melanoma 24.6%
active: NCI-H522 lung -19.9% | COLO 205 colon 8.8% | MALME-3M melanoma 8.94% | RXF 393 renal -20.8% | SF-295 CNS 9.99% | UACC-257 melanoma -12.4%

c1ccc2nc(-c3ccc4ccccc4n3)ccc2c1
inactive: NCI-H23 lung 88.5% | NCI-H226 lung 85.9% | NCI-H322M lung 95.8% | HOP-62 NSCLC 82.8% | NCI-H460 lung 103% | HOP-92 NSCLC 83% | NCI-H522 lung 70% | A549/ATCC NSCLC 102% | COLO 205 colon 106% | DU-145 prostate 106% | K-562 leukemia 93.3% | MALME-3M melanoma 83.5% | RXF 393 renal 117% | SF-268 CNS 95.9% | SF-295 CNS 93.5% | SF-539 CNS 88.3% | UACC-257 melanoma 106% | M14 melanoma 90.2%

CC(Br)C(Br)c1cc2c(cc1Br)OCO2 (stereo unspecified)
inactive: NCI-H23 lung 96.4% | NCI-H226 lung 99.3% | NCI-H322M lung 87.5% | HOP-62 NSCLC 68% | NCI-H460 lung 126% | HOP-92 NSCLC 106% | NCI-H522 lung 87.2% | A549/ATCC NSCLC 72.4% | COLO 205 colon 90.2% | DU-145 prostate 108% | K-562 leukemia 112% | MALME-3M melanoma 100% | MDA-MB-231 breast 110% | RXF 393 renal 104% | SF-268 CNS 99.6% | SF-295 CNS 98.5% | SF-539 CNS 91.1% | M14 melanoma 94.3%

COc1ccc(NC(=O)CSc2nc3ccc(Cl)cc3c(=O)n2-c2ccccc2C(F)(F)F)c(OC)c1OC
inactive: NCI-H23 lung 79.6% | NCI-H226 lung 62% | NCI-H322M lung 86.6% | HOP-62 NSCLC 60.6% | NCI-H460 lung 82.4% | NCI-H522 lung 32.4% | A549/ATCC NSCLC 72% | COLO 205 colon 92.9% | DU-145 prostate 79.1% | K-562 leukemia 92.8% | MALME-3M melanoma 60.8% | MDA-MB-231 breast 54% | RXF 393 renal 60.3% | SF-268 CNS 66.7% | SF-295 CNS 60.9% | SF-539 CNS 66.9% | UACC-257 melanoma 86% | M14 melanoma 91.4%
active: HOP-92 NSCLC -2.83%

CCCCCC/C=C\CCCCCCCCOc1ccc(CCOP(=O)(O)OCC[N+](C)(C)C)cc1
inactive: NCI-H23 lung 98.8% | NCI-H226 lung 102% | NCI-H322M lung 105% | HOP-62 NSCLC 72.8% | NCI-H460 lung 26.9% | HOP-92 NSCLC 60.7% | NCI-H522 lung 59% | 786-0 renal 89.6% | COLO 205 colon 86.4% | DU-145 prostate 98% | K-562 leukemia 74.8% | MALME-3M melanoma 103% | MDA-MB-231 breast 88.3% | SF-268 CNS 66.7% | SF-295 CNS 89.9% | SF-539 CNS 94.7% | M14 melanoma 88.1%
